This is a sample that favours compounds with a hit; in the whole collection about 2.9% have one here.
FadD28 binding – M. tuberculosis FadD28 bisubstrate binding inhibition; inhibition, % at 12.5 µM; FadD28 bisubstrate probe binding, fluorescence polarization; AID 588549; 360,000 compounds, 0.22% hits; in the data active = inhibition above about 8.5%, passing the limit was not always enough
Mtb hypoxia rep – inhibitors of hypoxia-regulated fluorescent reporter in Mycobacterium tuberculosis | fluorescence inhibition, % (concentration not given with the values) | M. tuberculosis hypoxia-regulated fluorescent reporter, fluorescence | 300,000 compounds, 0.1% hits; in the data active = fluorescence inhibition mostly above about 23%, no sharp cut-off; inactive = mostly below about 17%
BioA inh – BioA (M. tuberculosis) enzyme inhibition; purified M. tuberculosis BioA enzyme, plate reader; inhibition, % at 9.99 µM; 360,000 compounds, 0.096% hits; AID 602481; in the data active = inhibition above about 40%
Mtb FBA inh – inhibits M. tuberculosis FBA enzyme; purified M. tuberculosis FBA, fluorescence read-out; inhibition, % at 1 µM; 360,000 compounds, 2.3% hits; P9WQA3; in the data active = inhibition above about 27%;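 note: 0% = vehicle and 100% = reference inhibitor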
Target sequence (P9WQA3 whole entry, looked up): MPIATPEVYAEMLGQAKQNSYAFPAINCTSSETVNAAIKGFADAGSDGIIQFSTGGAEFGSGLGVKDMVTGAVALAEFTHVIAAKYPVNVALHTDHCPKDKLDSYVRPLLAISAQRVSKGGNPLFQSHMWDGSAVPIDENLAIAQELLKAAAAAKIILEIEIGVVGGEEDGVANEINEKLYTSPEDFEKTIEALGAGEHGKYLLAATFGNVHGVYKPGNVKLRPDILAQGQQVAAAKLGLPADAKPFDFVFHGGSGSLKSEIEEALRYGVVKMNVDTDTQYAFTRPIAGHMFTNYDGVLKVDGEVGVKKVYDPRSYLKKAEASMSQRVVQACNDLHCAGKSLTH
GDH-TPI counter – GDH-TPI coupled enzyme inhibition counter-screen; GDH-TPI coupled enzyme counterscreen, NADH absorbance; inhibition, % at 4.8 µM; 360,000 compounds, 1.2% hits; AID 588335; in the data active = inhibition above about 30%;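 note: 0% = DMSO wells and 100% = wells lacking the enzyme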
* = called active by the depositor; ? = inconclusive; nt = no result shown; + = active, no number; ! = not confirmed by another sample.

SMILES | FadD28 binding | Mtb hypoxia rep | BioA inh | Mtb FBA inh | GDH-TPI counter
CN=C1c2cc3c(Br)c(OC)ccc3n2CCN1C | 0 | 9 | 0 | 0 | 32*
Cc1cccn2c(=O)c3cc(C#N)c(=NC(=O)c4cccs4)n(CCCOC(C)C)c3nc12 | -1 | -5 | nt | + | 12
Nc1c(S(=O)(=O)c2cccs2)c2nc3ccccc3nc2n1Cc1cccs1 | -9 | -1 | 0 | 119* | 13
CCN(CC)CCCN=C1NC(c2cccc(C(F)(F)F)c2)C(C(=O)OC)=C(C)N1CC (stereo not drawn) | nt | 6 | nt | nt | nt
COc1ccccc1NC=C1C(=O)OC(C)(C)OC1=O | 0 | 0 | -1 | -2 | 47*
Cc1cc2nc(/C=C/c3cccnc3)[nH]c2cc1C | -6 | 12 | 8 | + | 45*
O=S(=O)(N[C@@H]1CC[C@H](CCn2cc(-c3cccc(F)c3)nn2)O[C@@H]1CO)c1ccccc1 | nt | nt | 6 | nt | nt
O=C(CN1CCN(Cc2ccccc2)CC1)N/N=C/C=C/c1ccco1 | 0 | nt | nt | 0 | 33*
NC(=S)N/N=C/c1c[nH]c2ccccc12 | -4 | nt | -1 | -1 | 56*
COc1ccc(/C=C/C(=O)c2ccc(O)cc2)cc1 | -2 | nt | -1 | 5 | 29
COc1c2ccc(C(=O)NCCCCc3ccccc3)cc2nn1C | -2 | 8 | -1 | 26 | 3
COc1cc(OC)cc(-c2c(C#Cc3ccsc3)c3cc(-c4cccc5[nH]ccc45)ccc3n2C)c1 | -3 | 6 | -1 | 21 | 20
O=C(O)CCCNc1cc(N2CCN(C(=O)c3ccco3)CC2)c2noc3c2c1C(=O)c1ccccc1-3 | 18* | nt | -15 | -3 | 10
O=C(O)c1cc(-c2ccco2)nc2ccc(Br)cc12 | 29*! | -2 | -2 | -4 | 3
CS(=O)(=O)c1ccc2nc(NC(=O)c3ccc(NS(=O)(=O)c4cccc([N+](=O)[O-])c4)cc3)sc2c1 | 2 | 0 | nt | 0 | 89*
COCC(=O)N1[C@@H]2CN(C(=O)c3cccc(OC)c3)c3ccccc3[C@@H]2[C@@H]1CO | nt | nt | -5 | nt | nt
C[C@@H]1CN([C@@H](C)CO)S(=O)(=O)c2ccc(C#C[C@@H](C)O)cc2O[C@H]1CN(C)CC1CC1 | nt | nt | 0 | nt | nt
CCOc1cccc(/C=C/c2cc(C(=O)O)c3ccccc3n2)c1OC | 0 | 1 | -2 | -8 | 48*
Cc1cc(=O)oc2cc(NS(=O)(=O)c3ccccc3)ccc12 | -1 | -2 | 0 | nt | 37*
CCC(=O)N1[C@H](CN(C)C(C)=O)[C@@H](c2ccc(-c3ccc(F)cc3)cc2)[C@@H]1CO | nt | nt | -1 | nt | nt
O=C(NC1CC1)c1cc(-c2ccc(Br)cc2)nc2ccccc12 | -4 | 7 | -1 | 0 | 2
Cc1ccccc1CC1(CO)CCCN(C(=O)c2ccccc2Cl)C1 (stereo not drawn) | -1 | -2 | nt | -1 | 9
COc1cccc(Nc2ncc(C(=O)O)c3ccccc23)c1 | -3 | nt | -1 | -4 | 36*
O=C1NC(=O)N(Cc2ccc(F)cc2)C(=O)/C1=C\c1ccc([N+](=O)[O-])s1 | 28* | nt | 1 | -3 | 30
CCCC1=NN2C(=N)/C(=C\c3ccc(SCc4ccco4)o3)C(=O)N=C2S1 | 14* | nt | -5 | -5 | 9
SMILES | FadD28 binding | Mtb hypoxia rep | BioA inh | Mtb FBA inh | GDH-TPI counter
Cc1ccc(NC(=O)C(=O)NCc2ccc(/C=C(/C#N)C(=O)NCc3cccnc3)o2)cc1 | -2 | -3 | 0 | 0 | 32*
CCN(C(=O)COC(=O)c1cc2ccccc2cc1O)C1CCS(=O)(=O)C1 (stereo not drawn) | -5 | 7 | -1 | -1 | -7
CCOCCCn1c(=N)c(S(=O)(=O)c2ccccc2)cc2c(=O)n3cc(C)ccc3nc21 | -3 | 7 | 2 | 6 | 3
Cc1noc(C)c1NC(=O)NCC[C@H]1CC[C@H](NC(=O)Nc2cccc(F)c2)[C@H](CO)O1 | nt | nt | 3 | nt | nt
CN(C)CC(=O)N[C@H]1CC[C@@H](CCn2cc(C3CCCCC3)nn2)O[C@@H]1CO | nt | nt | -2 | nt | nt
C=CCC1S/C(=N/N=C/c2cccs2)NC1=O (stereo not drawn) | -1 | nt | -1 | -3 | 53*
O=C(c1ccccc1)N(Cc1ccccc1)c1ccccn1 | -2 | 2 | -1 | -1 | -2
CCc1nc2sc3ccccc3c(=O)c2c(=O)n1Cc1ccc(OC)cc1 | -4 | 4 | 1 | -3 | 34*
O=C(CS(=O)(=O)Cc1ccccc1)Nc1ccc(S(=O)(=O)N2CCCCCC2)cc1 | 24* | 15 | 2 | -4 | -6
N#Cc1ccccc1NC(=O)Nc1ccccc1 | -1 | 8 | nt | 50* | -3
COCCn1cc(C(=O)N2CCC(C)CC2)c2c3ccccc3n(C)c2c1=O | -3 | 2 | 1 | 43* | -3
CC(=O)NC[C@@H]1[C@H](c2ccc(-c3ccccc3)cc2)[C@H](CO)N1C(=O)C1CC1 | nt | nt | -7 | nt | nt
CCCCn1nc2cc(C(=O)NCc3ccccc3)ccc2c1OCC | 1 | 16 | -4 | 68* | 1
CCCC(=O)Nc1ccc2c(c1)C(=O)N(C)C[C@@H](OC)[C@H](C)CN(C(=O)CC1CC1)[C@@H](C)CO2 | nt | nt | -1 | nt | nt
CC(=O)OCC1OC(OCc2cn(CC3CCC(C4CCC(Cn5cc(COC6OC(COC(C)=O)C(OC(C)=O)C(OC(C)=O)C6OC(C)=O)nn5)O4)O3)nn2)C(OC(C)=O)C(OC(C)=O)C1OC(C)=O (stereo not drawn) | nt | -9 | nt | nt | nt
Cc1cc(N(CCCl)CCCl)ccc1C=NNC(=O)c1cccnc1 | 4 | 12 | 20 | 3 | 51*
O=C(N[C@H]1CC[C@H](CCn2cc(-c3ccccn3)nn2)O[C@@H]1CO)c1ccncc1 | nt | nt | 0 | nt | nt
CC(=O)Nc1ccc(NC(=O)COc2cc(C)cc3oc(=O)cc(C)c23)cc1 | -1 | -4 | 0 | 2 | 3
COc1cc([N+](=O)[O-])cc(/C=C2/SC(=S)N(Cc3ccccc3)C2=O)c1O | 47* | 12 | 1 | -4 | 18
Cc1nc(S/C(=C/c2ccc(-c3ccc(C(=O)O)cc3)o2)C(=O)O)n[nH]1 | ? | nt | 0 | -19 | 28
COc1cc(-c2cc(C(=O)Nc3ccc(N4CCOCC4)cc3)c3ccccc3n2)cc(OC)c1OC | -2 | -7 | 0 | -2 | 42*
Cc1ccc(-c2nn(CCC#N)cc2C=C(C#N)C#N)cc1 | -1 | 15 | 0 | -1 | 33*
O=C(NC1CCCC1)[C@H]1[C@H](CO)[C@H]2Cn3c(ccc(-c4cccnc4)c3=O)[C@@H]1N2CC1CC1 | nt | nt | -1 | nt | nt
CC(C)C(OC(=O)/C=C/c1ccc2c(c1)OCO2)C(=O)NC(N)=O (stereo not drawn) | 1 | 7 | 0 | 14 | 41*
CC1(C)CC(N2CCCC2)=CC(=[N+]2CCCCCC2)C1 | -2 | 15 | nt | 0 | 30
SMILES | FadD28 binding | Mtb hypoxia rep | BioA inh | Mtb FBA inh | GDH-TPI counter
C[C@@H]1CN([C@@H](C)CO)C(=O)c2cc(NC(=O)NC3CCCCC3)ccc2O[C@H]1CN(C)S(=O)(=O)c1ccc(F)cc1 | nt | nt | -2 | nt | nt
C(=NNc1nc2ccccc2s1)c1ccco1 | nt | 15 | nt | nt | nt
CC1OC(OC2C(Oc3cc(O)c4c(c3)OC(c3ccc(O)cc3)CC4=O)OC(CO)C(O)C2O)C(O)C(O)C1O (stereo not drawn) | nt | 85*! | nt | nt | nt
COC(=O)C1=CN(c2ccc(OC)cc2)C=C(C(=O)OC)C1c1cccc(F)c1 | -3 | 4 | 0 | 26 | -1
O=c1oc(-c2ccc(O)c(O)c2)cc2cc(O)cc(O)c12 | 12* | nt | 0 | 11 | 32*
CC(C)Oc1ccc(CNC(=O)c2ccc3c(c2)N(C)CCS3)cc1 | 2 | 7 | 0 | 140* | 4
Cc1ccc(N=Cc2ccc(N(C)C)cc2)cc1 | 1 | nt | 0 | 0 | 39*
CCCOc1ccccc1OCC(=O)N1CCN(S(=O)(=O)c2ccc(Cl)cc2)CC1 | 4 | 32* | 0 | -4 | 8
